# USP28 inh: blocks human USP28 ubiquitin-rhodamine cleavage; Q96RU2; purified USP28, Ub-rhodamine cleavage fluorescence, 30 min; inhibition, % at 25 µM; actives 3% (n = 47,000)
# OTUD3 inh: human OTUD3 deubiquitinase inhibition; AID 1645858; purified OTUD3, Ub-rhodamine fluorescence, 2 h; actives 0.7% (n = 47,000); Q5T2D3; inhibition, % at 25 µM
# USP7 block: blocks human USP7 ubiquitin-rhodamine cleavage. purified USP7, Ub-rhodamine cleavage fluorescence. inhibition, % at 20 µM. actives 0.3% (n = 47,000). AID 1645854
# USP10 block: human USP10 deubiquitinase inhibition | actives 1.1% (n = 47,000) | AID 1645856 | inhibition, % at 20 µM | purified USP10, Ub-rhodamine fluorescence, 60 min | Q14694
# UCHL1 block: human UCHL1 deubiquitinase inhibition. actives 0.2% (n = 47,000). P09936. inhibition, % at 20 µM. purified UCHL1, Ub-rhodamine cleavage fluorescence. AID 1645859
# Starred values were filed as active, the others as inactive; / = no result shown. Hits are enriched below; roughly 4.2% of the tested compounds scored in any of these assays. Cut-off read from the data, not from the text of the source: active = inhibition above about 30%; inactive = the rest.
SMILES,USP28 inh,OTUD3 inh,USP7 block,USP10 block,UCHL1 block
CC(C)CC[C@H]1O[C@@H](CC(=O)O)Cc2cc3c(c(O)c21)C(=O)c1sc(=O)n(C)c1C3=O,77*,70*,-63,-6,25
Cc1ccc(-c2csc3ncn(Cc4ccco4)c(=O)c23)cc1,32*,11,1,4,2
COc1ccc(CNc2nn3c(-c4cncc(OC)c4)cnc3s2)cc1,48*,0,5,4,-2
CCCCCCCCCCCCCCCc1cc(O)cc(O)c1,-17,-5,-13,30*,5
Cc1ccc(CNC(=O)c2cc(-c3ccccc3)nn2-c2ccccc2)cc1,17,17,17,9,7
COc1ccc(-c2cc3nc([C@H](C)NC(=O)Cc4ccccc4C)nn3cn2)cc1,20,47*,32*,36*,4
Cc1cccc(NC(=O)C2CN(S(C)(=O)=O)c3ccccc3O2)c1 (stereo not given),-3,-3,3,3,1
COc1cc(NCc2nc3scc(-c4ccccc4)c3c(=O)[nH]2)cc(OC)c1,-16,-17,-3,0,-4
COc1ccccc1/C=C/C(=O)Nc1nc2n(n1)C(c1ccc(Cl)cc1)CC(=O)N2 (stereo not given),23,37*,0,11,1
O=C(CN1C(=O)c2ccccc2C1=O)Nc1nc(-c2ccc(Br)cc2)cs1,32*,9,9,21,1
Cc1cc(C)cc(C(=O)N2CCCN(C)c3nc4ccccc4nc32)c1,-12,-22,0,-8,0
Cc1nn(C)c(C)c1CNC(=O)C1CCN(c2nnc3ccc(C(F)(F)F)cn23)CC1,38*,6,2,-2,1
O=C(Nc1ccc2c(c1)CCN2S(=O)(=O)c1ccccc1)Nc1ccc(F)cc1F,43*,7,8,10,6
COc1cn(CC(=O)Nc2cccc(F)c2)c(CSc2ccccc2)cc1=O,17,10,-32,0,4
COc1ccccc1NC(=O)Cn1cc(C(=O)c2ccc(C)cc2)c(=O)c2cc(C)ccc21,6,16,8,0,3
O=c1[nH]c2ccc(NCc3cccc(OCc4ccc(F)cc4)c3)cc2[nH]1,19,-5,1,0,1
COc1cc2c(cc1OC)CN(Cc1cc(=O)n3ccsc3n1)CC2,-45,-50,-22,-12,-15
O=C(C1CCCO1)N1CCC2(CC1)COc1ccccc1S(=O)(=O)N(CC1CC1)C2 (stereo not given),-5,-7,-4,1,-2
CCCNc1cc(N2CCCC(CCC(=O)N3CCN(C(C)=O)CC3)C2)ncn1 (stereo not given),-12,-10,-4,-8,-5
CC1O[C@@H](c2ccc3c(c2O)C(=O)C2=C(C3=O)[C@@]3(O)C(=O)C(O)[C@](C)(O)C[C@@]3(O)C=C2)CC[C@@H]1OC(=O)/C=C/C=C/C=C/[C@@H]1O[C@@](C)(C(=O)O)O[C@H]1C (stereo not given in full),48*,46*,-18,-5,38*
O=C(Nc1ccc2c(c1)OCCO2)c1cnc(N2CCOCC2)nc1,42*,-3,-6,1,1
Cc1cccc(C(=O)N[C@@H]2C(=O)Nc3c(c(C)nn3C)[C@H]2c2cccc(C(F)(F)F)c2)c1,3,-1,-1,-3,-4
Oc1sc(C=Nc2cc(Cl)ccc2Cl)c2ccccc12,0,-11,-5,-10,-9
COc1cccc(CN2CCC3(CC2)OC(C(=O)Nc2ccccc2)Cn2ccnc23)c1 (stereo not given),1,9,3,-2,1
Cc1cc(NC(=O)c2ccccc2F)ccc1-c1cc2ccccc2oc1=O,14,3,8,4,7
SMILES,USP28 inh,OTUD3 inh,USP7 block,USP10 block,UCHL1 block
O=C(Cn1cncc(-c2nc(-c3ccccc3)cs2)c1=O)NC1CCCC1,36*,30,5,2,3
COc1cc(NC(=O)CSc2ncnc3scc(-c4ccccc4)c23)c(C(=O)O)cc1OC,-46,-34,5,30*,2
CCN(C(=O)CSc1nc2ccccc2[nH]1)C1CCCCC1,-1,-6,-11,1,-4
COc1cc(=O)c(C(=O)Nc2ccc(C#N)cc2)nn1-c1cccc(F)c1,43*,-2,-3,9,1
CCOc1ccccc1NC(=O)Nc1cccn2nc(C)nc12,1,-7,1,1,0
OCc1ccc(OCCN2CCN(c3ncc(C(F)(F)F)cc3Cl)CC2)cc1,6,0,0,-2,3
COc1cccc(OCCCSc2nc3ccccc3[nH]2)c1,41*,-2,3,14,6
O=C(Cn1c(CSc2ccccc2)nc2ccccc21)Nc1ccccc1F,65*,10,9,10,2
Cc1ccc(N(Cc2ccc3c(c2)OCO3)C(=O)c2cccs2)cc1,14,9,10,11,6
